# Laboratory results as given in PubChem BioAssay AID1053 (University of Pittsburgh Molecular Library Screening Center, 2008).
# Several values for one entry are separate records, joined by “and”; a condition that tells them apart may be missing. Identical values can stand only once. Values without a mark were called inactive. No rule for the calls is given here.
# Target: Serine/threonine-protein kinase PLK1 (Homo sapiens) (UniProt P53350)
# Test: Plk1 polo box domain binding inhibitors, SAR follow-up, biochemical, fluorescence polarization, purchased analogs (AID 1053)
# Conditions: Plk1 PBD fluorescence polarization peptide binding; at 20 µM; active compounds read high
# Sequence of Serine/threonine-protein kinase PLK1 (Homo sapiens) (P53350 whole entry, looked up, the tested form may be a part): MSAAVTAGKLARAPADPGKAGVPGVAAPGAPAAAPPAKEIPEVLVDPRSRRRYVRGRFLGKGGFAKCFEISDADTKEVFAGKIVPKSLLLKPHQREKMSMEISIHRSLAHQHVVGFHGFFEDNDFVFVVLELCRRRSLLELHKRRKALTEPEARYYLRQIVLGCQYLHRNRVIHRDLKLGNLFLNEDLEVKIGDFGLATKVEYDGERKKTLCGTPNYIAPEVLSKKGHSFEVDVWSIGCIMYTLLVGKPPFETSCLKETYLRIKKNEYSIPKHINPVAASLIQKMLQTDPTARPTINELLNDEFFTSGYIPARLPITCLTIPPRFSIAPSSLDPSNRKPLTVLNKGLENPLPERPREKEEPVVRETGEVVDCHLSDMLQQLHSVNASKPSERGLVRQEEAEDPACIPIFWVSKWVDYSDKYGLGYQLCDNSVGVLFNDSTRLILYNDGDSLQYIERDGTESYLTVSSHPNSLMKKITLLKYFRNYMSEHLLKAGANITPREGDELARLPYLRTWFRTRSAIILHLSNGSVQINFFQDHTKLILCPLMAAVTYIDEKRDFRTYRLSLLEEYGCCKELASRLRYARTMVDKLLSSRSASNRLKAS
row,Structure (SMILES),inhibition
1,Cn1c(=O)[nH]c2nnc(-c3ccc4c(c3)OCO4)nc2c1=O,-38.9% and 28%
2,CCOC(=O)c1ccc(N=Cc2c(O)n(-c3ccc(C)cc3)c(=O)[nH]c2=O)cc1,-22.9%
3,CC(=O)N(/C=C1\Sc2ccccc2C1=O)c1ccc(C)c(C)c1,-217%
4,COc1ccc(-c2nnc3[nH]c(=O)n(C)c(=O)c3n2)cc1OC,-22.8% and -20.3%
5,Cc1ccccc1-c1nnc2[nH]c(=O)n(C)c(=O)c2n1,-8.49% and -8.27%
6,CCOc1cc(-c2nnc3[nH]c(=O)n(C)c(=O)c3n2)ccc1OC(C)C,15.8%
7,CC(=O)N(CN1C(=O)c2ccccc2C1=O)c1ccc(Cl)c(Cl)c1,-88.3%
8,CCOC(=O)c1ccc(NC(=O)c2ccc(NC(=O)CC)cc2)cc1,-9.03%
9,CC(=O)N(CN1C(=O)c2ccccc2C1=O)c1cc(Br)ccc1C,-56.1%
10,Cc1ccc(C(=O)CN2C=CC(=C(O)NCc3ccccc3)C=C2)cc1,-52.1%
11,CC(=O)N(CN1C(=O)c2ccccc2C1=O)c1cccc(F)c1,-51.8%
12,CC(=O)N(CN1C(=O)c2cccc([N+](=O)[O-])c2C1=O)c1ccc2c(c1)oc1ccccc12,-35.9%
13,COc1ccc(N(CN2C(=O)c3ccccc3C2=O)C(=O)C(F)(F)F)cc1,-44.5%
14,Cn1c(=O)c2nc(-c3ccccc3)c(=O)n(C)c2n(C)c1=O,-37.8%
15,CCOC(=O)c1ccc(NC(=O)c2cncc(Br)c2)cc1,-31.4%
16,Cn1nc(-c2ccc(C(F)(F)F)cc2)nc2c(=O)n(C)c(=O)nc1-2,13.6% and 30.2%
17,CC(=O)N(CN1C(=O)c2ccccc2C1=O)c1ccc(Br)cc1,-29.4%
18,Cn1c(=O)[nH]c2nnc(-c3ccc(Cl)cc3)nc2c1=O,28.8%
19,CCCCCCC(=O)N(CN1C(=O)c2ccccc2C1=O)c1ccc(OCc2ccccc2)cc1,-7.37%
20,O=C1NC(=O)C(=Cc2ccccc2OCCOc2ccccc2)C(=O)N1,-20.6%
21,CCOC(=O)c1ccc(NC(=O)c2ccc3nc(N)sc3c2)cc1,-36.9%
22,CCOC(=O)c1ccc(NC(=O)c2cc3ccccc3oc2=O)cc1,-10.3%
23,CC(=O)N(CN1C(=O)c2ccccc2C1=O)c1ccc(Oc2ccccc2)cc1,-50%
